Screening results (PubChem)
This is a sample that favours compounds with a hit; in the whole collection about 0.15% have one here.
Eya2 inh: Eya2 (human) phosphatase inhibition | recombinant Eya2, OMFP fluorescence dephosphorylation (OMFP is methylfluorescein phosphate) | AID 488837 | 0.006% of 330,000 active | Potency, µM (series often up to 76.9 µM), inactives show at the top dose activity, negative = inhibition, usual class: inhibitors; note: % is set by controls: 0 for no effect and ±100 for the full control effect
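Eya2 (0.2 uM) preincubated 10 min at ambient with compound, then OMFP substrate added at 50 uM; 10 min reaction in 50 mM HEPES pH 7.5, 50 mM NaCl, 5 uM MgCl2, 0.05% BSA, 1 mM DTT. Fluorescence read at Ex 485/Em 525 nm.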
USP2a block: USP2a (human) protease inhibition. O75604. USP2 core, Ub-CHOP2 coupled fluorogenic reporter, 485/531. Potency, µM (series often up to 38.3 µM), without a hit: top-dose activity change, negative = inhibition, actives largely listed as inhibitors. 0.01% of 330,000 active;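 note: plate controls were DMSO wells for no effect and full inhibition by NEM control for full effect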
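Cell-free coupled assay: 10nM USP2 core preincubated 30min RT with compound in Tris-HCl pH 8.0/CaCl2/CHAPS buffer, then 25nM Ub-CHOP2 and 25nM reporter substrate; fluorescence (Ex 485/Em 531) read after 60min RT, normalized to NEM inhibition, concentration-response curves fitted.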
Chronic BCR inh: chronic active BCR signaling inhibition. ABC-DLBCL IkBa-CBG/CBR reporter, luminescence ratio, 4 h. Potency, µM (highest dose often 46.1 µM), without a hit: at the highest dose activity change, negative = inhibition, most hits filed as inhibitors. 0.05% of 340,000 active. AID 493014; active = well fitted inhibition curve with a large enough effect in the signal ratio, with a control signal flat, not every such curve was filed as active; inconclusive = small, poorly fitted or top-dose-only effect, or effect the other way, or a change in a side signal; the % refers to the signal ratio;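 note: plate controls were basal doxycycline-induced cells for no effect and cells given 10 µM MG132 for full effect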
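Doxycycline induced both beetle luciferases in TMD8 lymphoma cells; IKK-driven degradation limits the IkappaBalpha-fused green signal, while red luminescence normalises for cell number and nonspecific effects. Compounds tested up to 46 uM, 4 hrs.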
p53 reactivation: re-activators of mutant p53. Potency, µM (titrated, usually from 92.2 µM), for the others: at the highest dose activity change, positive = activation, hits mostly activators. 0.063% of 320,000 active. AID 504706. H1299 p53-A138V BP100-luciferase reporter, luminescence, 24 h; note: % of control where 0% means no effect; nearly all actives have a fitted effect of over 45% in size
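H1299 (p53-null), stable ts p53-A138V + BP100-Luc; 1000 cells/well, Opti-MEM/10% FBS; cpd 4 pt, 1:5; 24 h, 37 deg C, 5% CO2; detection reagent 10 min RT; luminescence.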
B2AR arrestin: agonists driving beta-arrestin recruitment to human beta2-adrenergic receptor; beta-arrestin recruitment to beta2AR, cell-based reporter; Potency, µM (highest dose often 46.1 µM), without a hit: at the top dose activation, usual class: activators; 0.02% of 330,000 active; AID 492947;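 note: 0% = DMSO controls and full agonism = EC100 isoproterenol or metaproterenol; nearly all actives have a fitted effect of over 65% in size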
Target sequence (P07550 whole entry, looked up): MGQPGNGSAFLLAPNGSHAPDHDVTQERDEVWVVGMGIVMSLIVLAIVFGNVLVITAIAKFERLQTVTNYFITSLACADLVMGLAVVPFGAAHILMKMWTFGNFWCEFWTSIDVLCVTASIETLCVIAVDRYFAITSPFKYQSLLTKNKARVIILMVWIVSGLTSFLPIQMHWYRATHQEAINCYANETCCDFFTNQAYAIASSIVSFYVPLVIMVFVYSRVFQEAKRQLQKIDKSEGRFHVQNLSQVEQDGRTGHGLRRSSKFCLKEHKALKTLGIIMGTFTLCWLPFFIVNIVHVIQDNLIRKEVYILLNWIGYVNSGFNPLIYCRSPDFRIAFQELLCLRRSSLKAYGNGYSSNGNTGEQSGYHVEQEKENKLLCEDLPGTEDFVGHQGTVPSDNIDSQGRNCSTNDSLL
* hit, by the source's call; [ ] = another dose, or the depositor's remark. Unless noted, calls come from the whole dose curve; as a rule, active = well fitted curve in the direction sought with a large enough effect; inconclusive = small, poorly fitted or top-dose-only effect, or another doubt; inactive = no such curve, though single readings can be large; an effect the other way counts as inactive or inconclusive. Potency is the fitted concentration of half-maximal effect.

Screening CC(C)ON([C@@H](C(=O)NO)C(C)C)S(=O)(=O)c1ccc(-c2ccccc2)cc1 returned Eya2 inh 0.0%.
For CCOC(=O)c1cnc(-n2nc(C)cc2C)nc1NC the results were Eya2 inh 9.3%, USP2a block 3.6%, Chronic BCR inh inconclusive, p53 reactivation 14.9% and B2AR arrestin 17.8µM*.
O=C(/C=C/c1ccc2c(c1)OCO2)c1ccccn1 was read as Eya2 inh 9.4%, USP2a block 0.0%, Chronic BCR inh inconclusive, p53 reactivation 31.6µM* and B2AR arrestin 0.5%.
For O=C(c1ccc2c(c1)N(Cc1cccc(Cl)c1)C(=O)c1ccccc1S2)N1CCOCC1 the results were Chronic BCR inh 6.8%.
N=C1C(c2nc3ccccc3c(=O)[nH]2)=C(O)CN1CCO was read as Eya2 inh 11.4%, USP2a block 2.9%, Chronic BCR inh 1.5%, p53 reactivation -3.7% and B2AR arrestin 0.2%.
CCc1ccc2nc3n[nH]c(N)c3cc2c1 was read as Eya2 inh 9.2%, USP2a block 2.0%, Chronic BCR inh 12.6µM*, p53 reactivation inconclusive and B2AR arrestin -0.1%.
For Cc1cc2c(c(=O)o1)C1O[C@](c3ccsc3)(Cc3ccccc31)O2 the results were Eya2 inh 6.6%[15.4 µM], USP2a block 0.3%[7.66 µM], Chronic BCR inh inconclusive and B2AR arrestin 0.3%[9.22 µM].
`Nc1ccc(-c2cnc(-c3ccc(N)cc3)nc2)cc1` gave Eya2 inh 3.6%, USP2a block 11.8%, Chronic BCR inh inconclusive, p53 reactivation 17.0% and B2AR arrestin -0.4%.
`O=C(NC(=S)Nc1ccccc1Br)C1CCCC1` gave Eya2 inh -9.3%, USP2a block 2.9%, Chronic BCR inh inconclusive, p53 reactivation 28.2µM* and B2AR arrestin 3.3%.
For Cc1cn(C)c(CC(=O)N2CCN(c3ccccc3F)CC2)c1C(=O)O the results were Chronic BCR inh -14.0%.
C(=N\Nc1nc2ccccc2[nH]1)/c1c[nH]c2ccccc12 was read as Eya2 inh -13.3%, USP2a block 0.0%, Chronic BCR inh inconclusive, p53 reactivation 25.1µM* and B2AR arrestin -1.0%.
Screening CCOc1cc2[nH]c(=O)n(Cc3ccc(C(=O)N4CCN(c5ccccc5)CC4)cc3)c(=O)c2cc1OCC returned Chronic BCR inh 8.9%.
COc1ccc(/C=C/C(=O)C2(O)CCCCC2)cc1 was read as Eya2 inh 7.2%, USP2a block 1.0%, Chronic BCR inh inconclusive, p53 reactivation 39.8µM* and B2AR arrestin -0.3%.
`Cc1ccc(C(c2cc(Cl)c3cccnc3c2O)N2CCN(C)CC2)cc1` (centres undefined) gave Eya2 inh -2.8%, USP2a block -0.3%, Chronic BCR inh -2.7%, p53 reactivation -22.0% and B2AR arrestin -0.5%.
COc1ccc(C2=Nn3c(nnc3-c3ccc(OC)cc3)SC2)cc1 was read as Eya2 inh 0.5%, USP2a block -8.0%, Chronic BCR inh 6.51µM*, p53 reactivation -9.3% and B2AR arrestin 0.1%.
Screening O=C(NCC(c1ccco1)N1CCc2ccccc21)C(=O)Nc1ccc(F)cc1F (centres undefined) returned Eya2 inh -8.5%, USP2a block -2.2%, Chronic BCR inh 9.2µM*, p53 reactivation 6.3% and B2AR arrestin 0.1%.
`CC1=C(C(=O)Nc2ccc(CC(=O)NCc3ccc(OC(C)C)cc3)cc2)SCCO1` gave Eya2 inh 3.3%, USP2a block -0.2%, Chronic BCR inh inconclusive, p53 reactivation inconclusive and B2AR arrestin 0.3%.
`O=C(Nc1cccnc1)c1coc(=O)c2ccccc12` gave Eya2 inh 9.5%, USP2a block -0.4%, Chronic BCR inh 18.4µM*, p53 reactivation -4.6% and B2AR arrestin -0.2%.
Screening CCn1c2ccccc2c2c3ncc4cccn4c3ccc21 returned Eya2 inh 13.4%, USP2a block 1.5%, Chronic BCR inh inconclusive, p53 reactivation 28.2µM* and B2AR arrestin inconclusive.
Clc1ccc(C2=Nn3c(nnc3-c3cc(-c4ccccc4)n[nH]3)SC2)cc1 was read as Eya2 inh -30.9%, USP2a block 0.2%, Chronic BCR inh 5.17µM*, p53 reactivation -7.5% and B2AR arrestin 0.1%.
For CN1CCN(C(c2ccccn2)c2cc(Cl)c3cccnc3c2O)CC1 (centres undefined) the results were Eya2 inh 5.5%, USP2a block -8.2%, Chronic BCR inh 7.08µM*, p53 reactivation 2.6% and B2AR arrestin inconclusive.
O=C(O)c1ccnc2c(O)cccc12 was read as Eya2 inh -21.2%, USP2a block -0.2%, Chronic BCR inh -12.7% and B2AR arrestin 0.0%.
CC(=O)c1ccc(Oc2nc(C)nc3c2oc2ccccc23)cc1 was read as Chronic BCR inh 4.7%.
For O=C(N/N=C/c1ccc2c(c1)OCO2)c1ccc2c(c1)OCCO2 the results were Eya2 inh -0.1%, USP2a block 0.1%, Chronic BCR inh inconclusive, p53 reactivation inconclusive and B2AR arrestin -0.1%.
